# Assay outcomes as filed in PubChem BioAssay.
# Shiga toxin inh – blocks Shiga toxin action in Vero cells; Vero cells, Shiga toxin protein synthesis inhibition reporter; inhibition, % at 38.7 µM; 9.2% of 290,000 active; in the data active = inhibition mostly above about 28%, no sharp cut-off; inactive = mostly below about 43%
# Pf growth 96h – P. falciparum growth inhibition at 96 hours | Potency, µM (doses to about 28.7 µM), usual class: inhibitors | 6.9% of 320,000 active | P. falciparum luciferase reporter growth, 96 h
#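 Parasite growth measured via integrated firefly luciferase reporter in P. falciparum. Infected erythrocytes at 2% hematocrit, 0.05% parasitemia final were treated 96 hours at 37 C under 5% CO2, and luminescence was read.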
# NS1 function inh – blocks influenza NS1 protein function. Potency, µM (doses to about 46.1 µM). 0.4% of 270,000 active; calls by dose curve; note: actives are rising curves; nearly all actives have a fitted effect of over 50% in size
#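 Read-out: OD600 growth recovery of NS1-expressing budding yeast. Cells grown overnight at 30C in -URA glucose medium, washed, resuspended and diluted 1:100 in 2% galactose assay medium, pH 6.0. Same strain lacking NS1 served as positive control.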
# SARS PLpro yeast – SARS-CoV PLP inhibition in yeast; S. cerevisiae expressing SARS-CoV PLpro, growth rescue; Potency, µM (top dose mostly 32.9 µM), usual class: activators; 0.19% of 330,000 active; AID 485353; calls by dose curve; note: nearly all actives have a fitted effect of over 55% in size
# CHX counter – counter-screen for Shiga toxin inhibitors: cycloheximide protein synthesis inhibition; cell reporter, cycloheximide protein synthesis inhibition counterscreen; AID 2314; max response, %; 12% of 300,000 active; in the data active = max response mostly above about 13%, no sharp cut-off; inactive = mostly below about 14%; note: read at 38.3 µM for the half of the compounds with a filed dose
# Pf growth 48h – inhibits P. falciparum growth in the first generation, 48 h | P. falciparum luciferase growth in erythrocytes, 48 h | Potency, µM (doses to about 28.7 µM), actives largely listed as inhibitors | 5.9% of 310,000 active
#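 Luciferase-expressing parasites in RBCs, 2% Hct / 0.1% parasitemia final; RPMI 1640 + 0.5% Albumax; 37 C, 5% CO2, one generation; luminescence read-out, lower signal = inhibition.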
# A number is an active result; – = inactive; ? = inconclusive; · = no result given; [ ] = dose if it differs, or a comment. The list is not random: actives were taken first. Their share in the collection is about 21%. Unless noted, calls come from the whole dose curve; as a rule, active = well fitted inhibition curve with a large enough effect; inconclusive = small, poorly fitted or top-dose-only effect, or another doubt; inactive = no such curve, though single readings can be large or run the other way.
SMILES,Shiga toxin inh,Pf growth 96h,NS1 function inh,SARS PLpro yeast,CHX counter,Pf growth 48h
COc1cc(C2NC(=O)NC(C)=C2C(=O)OC2CCCC(C)C2)ccc1O (stereo not given),–,·,–,–,–,10µM
O=c1cnc2cc([N+](=O)[O-])ccc2[nH]1,–,–,–,–,–,–
COc1ccc2c(c1)OC[C@H]1[C@H]2N2C(=O)c3cc(OC)c(OC)cc3NC(=O)[C@@]2(C)[C@H]1c1ccccc1,·,6.6µM,·,–,·,2.3µM
O=C(COC(=O)c1cccs1)NCCC1=CCCCC1,–,–,–,–,14.0,–
O=C(NCc1ccc2c(c1)OCO2)c1nc(S(=O)(=O)Cc2ccccc2)ncc1Cl,–,–,–,–,27,–
COc1cccc(-c2cc3nc(-c4ccccc4)cc(=O)n3[nH]2)c1,–,–,–,–,–,–
O=C(CC(Nc1ccc(Cl)cc1)C(=O)O)c1ccccc1 (stereo not given),42.2,–,–,–,54.3,–
Cc1ccc(NC(=O)c2ccc(C(C)(C)C)cc2)cc1[N+](=O)[O-],12,–,–,–,43,–
COCCN(Cc1cc2cc(C)ccc2n2nnnc12)C(=S)Nc1cccc(C)c1,–,–,·,–,–,5.2µM
C=CCn1c(C(CCCC)CC(O)COCC(C)C)n[nH]c1=S (stereo not given),–,–,–,–,–,?
O=C(/C=C/Nc1cccc(O)c1)c1ccccc1,–,–,–,–,–,–
COc1ccc(N=C2SCC(=O)N2c2ccc(OC)cc2)cc1,–,?,–,–,–,·
CCOC(=O)c1nc(C)nc(Sc2n[nH]c(-c3ccccc3)n2)c1C,–,?,–,–,–,10µM
Cc1ccccc1C(=O)NCCCNC(=O)c1ccccn1,–,–,–,–,–,–
CCOc1nc(Nc2ccccc2F)nc(OCC)n1,–,?,–,–,20,–
CCOc1ccccc1NC(=S)N(CCCN1CCOCC1)Cc1cn(C)c2ccccc12,–,?,–,–,–,12µM
CN(Cc1ccccc1)Cc1nc2c(c(=O)n(C)c(=O)n2C)n1CCc1ccccc1,·,·,–,·,·,·
COC(=O)CCC(=O)OC1(C)C(=O)C=C2C=C(C3CC3)N(CCc3ccccn3)C=C2C1=O (stereo not given),–,?,–,–,–,–
CC(C)(C)C(=O)NC1CC2CCCC(C1)N2C(=O)Nc1ccc(Cl)cc1 (stereo not given),–,–,–,–,–,?
CCC(C)(C)NCC(=O)Nc1ccc(OC(F)(F)F)cc1,–,–,–,–,15,·
CCN(CC)S(=O)(=O)c1ccc(N2CCOCC2)c(NC(=O)C2CCCC2)c1,–,11.7µM,–,–,–,?
CCN(CC)S(=O)(=O)c1cccc(NC(=O)c2cc3ccccc3o2)c1,55,?,–,–,–,?
Cc1ccc(NCC(=O)Nc2cccc(F)c2)cc1S(=O)(=O)N1CCCCCC1,–,0.21µM,–,–,–,0.26µM
C=CCNC(=O)C1CCC(=O)N1S(=O)(=O)c1ccc(C)cc1 (stereo not given),–,?,–,–,–,–
Cc1ccc(/C=N/Nc2nnc(Cl)c3ccccc23)cc1,46.3,–,–,–,46.4,–
SMILES,Shiga toxin inh,Pf growth 96h,NS1 function inh,SARS PLpro yeast,CHX counter,Pf growth 48h
CCOC(=O)c1sc(NC(=O)c2cccs2)cc1C,141,·,–,–,32,–
O=C(N/N=C/c1ccccc1F)C(=O)N1CCCCCC1,34,?,–,–,24,–
Cc1ccc(S(=O)(=O)N2CCN(C(=O)CC(C)n3nc(C)c(Cl)c3C)CC2)cc1C (stereo not given),–,12µM,–,–,–,?
CCCCc1c(C)nc(N2CCCC2)[nH]c1=O,–,4.65µM,–,–,–,6.57µM
CN(C)S(=O)(=O)c1cc(NC(=O)COC(=O)CC2Sc3ccccc3NC2=O)ccc1Cl (stereo not given),·,·,·,–,·,·
CCn1ncc(C(=O)Nc2ccc(S(=O)(=O)N3CCCC3)cc2)c1C,–,?,–,–,–,?
O=C1CC(c2ccco2)CC2=C1C1c3ccccc3C(=O)N1c1ccccc1N2 (stereo not given),–,–,–[9.22 µM],–,–,?
CC(=O)Nc1ccc(C(=O)N/N=C/c2ccc(F)cc2)cc1,–,?,·,–,–,–
Cc1cc(N)n(-c2ccc(S(N)(=O)=O)cc2[N+](=O)[O-])n1,–,–,–,–,–,–
CCSc1nc2ccc(N3C(=O)C4C5C=CC(C5)C4C3=O)cc2s1 (stereo not given),50,–,–,–,27,–
O=C(CN1C(=O)c2ccccc2S1(=O)=O)NCc1cccs1,–,–,–,–,–,–
Cc1ccc(-c2nnn(CC(=O)N(Cc3ccco3)C(C(=O)NC(C)(C)C)c3ccc(C)o3)n2)o1 (stereo not given),–,–,–,–,–,?
